Target: AMP-activated protein kinase, AMPK (Homo sapiens) (UniProt P54646+O43741+P54619+Q9UGJ0+Q9Y478+Q13131+Q9UGI9)
Assay: AMP-dependent Kinase enzyme assay. An in vitro enzyme assay that detects ADP turnover that is directly proportional to AMPK activity. This uses naive AMPK that is activated during the assay with MK-8722
Assay type: functional
Design: scale not given: direction of the effect not stated beside the values
Conditions: 30 µM

SMILES	Percent Effect [%]
CCOc1ccccc1C(=O)NCc1nncn1C1CC1	-9.44
Nc1nc(CCCNC(=O)c2ccccc2C2CCNC2)cs1 (stereo not given)	-5.1
Cc1ccc(C(C(=O)NC(C)(C)CN2CCCC2)N(C)C)cc1 (stereo not given)	-22.5
CN1CCCCC1Cc1nc2c(cc1C(N)=O)CCC2 (stereo not given)	-4.26
CCc1cc(=O)[nH]c(-c2ccc(NC(C)COC)nc2)n1 (stereo not given)	-2.5
CC(c1ccncn1)N(C)S(=O)(=O)NCc1ccccc1 (stereo not given)	-13.5
Cc1noc(C)c1CCc1nc(C2CCOC2)no1 (stereo not given)	-7.75
Cc1noc(C)c1-c1cccc(C2CCN(S(=O)(=O)N(C)C)CC2)n1	5.6
CC(C)n1cnnc1SCCN(C)c1ccccc1	8.44
NC(=O)CN(Cc1ncc(-c2ccc(F)cc2)o1)C1CCCC1	-3.13
O=C(CCCN1CCCCC1)NC(C(=O)O)c1cccc(F)c1 (stereo not given)	14.7
CN(CCc1ccccn1)C(=O)Nc1cccnc1-n1cccn1	-3.54
O=C(Cn1cc(I)cn1)N1CCNC1=O	0.6
COc1ccc2c(c1)CCCC2CC(=O)O (stereo not given)	-8.39
COc1ccc(CN2CC(n3cccn3)C2)cc1F	-6.94
CN1CCCC1c1ccnc2nccn12 (stereo not given)	6.44
O=C(NCC[S+]([O-])Cc1ccccc1)c1ccc2[nH]c(=O)[nH]c2c1 (stereo not given)	13.6
COc1ccc(Cl)cc1C(=O)N1C[C@H](C(C)C)[C@@H](N)C1	6.24
CSc1ncccc1C(=O)NC(C)c1cccc(N2CCOC2=O)c1 (stereo not given)	-0.0368
Cc1nnc(CN(C)CC(=O)N2CCCC(C(F)(F)F)C2)n1C (stereo not given)	14.3
C[C@@H]1CN(S(=O)(=O)N2CCCCCC2)C[C@@]1(O)C1CCC1	-7.79
Cc1cc(C)n(CCN(C)c2ccc(-c3nc(C4CC4)no3)cn2)n1	5.62
O=C(CCn1ccnn1)N1CCCC(n2cncn2)C1 (stereo not given)	14.6
CS(=O)(=O)CC1(CNc2c(C#N)cnc3ccc(Cl)cc23)CC1	5.05

SMILES	Percent Effect [%]
Cc1ccsc1C(CNC(=O)c1cc(=O)c2ccccc2[nH]1)N(C)C (stereo not given)	13.7
Cc1ccc(-c2ccccc2CC2CNCCNC2=O)c(C)c1 (stereo not given)	2.34
COc1ccc(N2CCN(Cc3noc(CC(C)C)n3)C(C)C2=O)cc1 (stereo not given)	0.845
Cn1ccc(C(=O)N2CCCC2c2cc[nH]n2)n1 (stereo not given)	4.63
CC(C)(C)CN(CCC#N)C(=O)Nc1cccc(N2CCNC2=O)c1	-2.8
O=C(CCC1CCCC1)N1C[C@H]2CC[C@@H]1CN(Cc1ccncc1)C2	6.08
CCN(CC)c1ncccc1CNCc1ccc(Cl)s1	-3.79
CCc1nc(C)c(CN2CCOC(Cc3ccccc3Cl)C2)[nH]1 (stereo not given)	-2.77
O=C(Cc1ccc(Cl)s1)Nc1ccc2c(c1)C(=O)NC2=O	68.3
Cc1nc(CC(C)C)cc(C(=O)N2C[C@@H](N(C)C)[C@H](C(C)C)C2)n1	-4.31
NC(=O)[C@@H]1Cc2ccccc2N1C(=O)C1CC(c2ccccc2)=NO1 (stereo not given in full)	11.5
CCc1nn(C)c(Cl)c1CN(CC)Cc1cnn(CC)c1	1.72
Cc1cc(CN(C)c2nc(-c3ccco3)nc3c2CCN(C)CC3)on1	6.52
Cc1cc(NCCc2c(C)n[nH]c2C)nc(-c2cccnc2)n1	-4.66
COc1ccc(C(C)NCCC(N)=O)cc1F (stereo not given)	-6.1
Cc1ccc(F)c(CNc2ccn(CCC(N)=O)n2)c1	-4.33
CN1CCN(c2ccc(F)cc2NC(=O)NCc2ccon2)CC1	4.16
CCNc1ncc(C(=O)NCCc2csc(-c3ncccn3)n2)cn1	-8.34
Cc1cc(CN(C)C(=O)c2cc(COc3ccccc3)[nH]n2)n[nH]1	1.22
Cc1cc(C)n(C2CN(C(=O)c3cn4ccsc4n3)C2)n1	-4.27
COCCCN1CC2(CCN(C(=O)c3ncc(F)cc3F)CC2)CC1=O	-0.49
CC1CCCCN1C(=O)Cn1cnc(C#N)n1 (stereo not given)	-5.33
O=C(NC1CCOCC1)c1cccc(C2CCCNC2)c1 (stereo not given)	2.1
Cc1ccccc1Cc1nc(CSc2nnc(N)n2C)no1	2.88

SMILES	Percent Effect [%]
CN(CCCOc1ccccc1Cl)C(=O)CN1CCCCCC1=O	9.36
COCCN1CCCC(c2nccnc2-c2cccc(Cl)c2)C1 (stereo not given)	-11.9
CCCOc1cccc(OCc2ccon2)c1	4.13
O=C(CNc1ccc(OC2CCOC2)cc1)NCc1ccco1 (stereo not given)	7.98
CN(Cc1nc(N)nc(N(C)C)n1)Cc1cccc2ccccc12	-3.23
CCOC(=O)c1ccc(S(=O)(=O)NCC(CC)N2CCCC2)cc1 (stereo not given)	-6.04
O=C(CNC(=O)c1ccccc1F)NCc1ccccn1	0.147
CC(C)c1ocnc1C(=O)Nc1cccc(Cn2ccccc2=O)c1	8.27
CCNC(=O)[C@@H]1C[C@H](N)CN1C(=O)c1c[nH]c2ccccc12	6.06
Cc1cccc(C)c1Oc1ncccc1CNC(=O)C1COC(=O)N1 (stereo not given)	-10.7
COc1cnc(N2CC(N3CCOCC3)C2)nc1-c1ccnn1C	-7.62
CN(Cc1ccsc1)C(=O)c1nc(N2CCCCC2)ncc1Cl	0.035
Cc1cc(C)n(C2CN(CCC(N)=O)C2)n1	-0.505
CCOCC1(CNCc2cc(O)c3cc(C)ccc3n2)CC1	-2.54
O=C1NCCN2CCN(Cc3ccc(Cl)c(Cl)c3)CC12 (stereo not given)	-0.338
COc1ccc(C(C)NCCc2ccc(NC(C)=O)cc2)c(OC)c1 (stereo not given)	8.45
O=C(c1cccnc1O)N1CCC2(CCCO2)CC1	0.948
CC(Oc1ccc2c(c1)OCO2)C(=O)N1CCC(N2CCOCC2)CC1 (stereo not given)	-2.63
O=C(NCc1nc[nH]n1)c1cc(COc2cccc(F)c2)[nH]n1	2.9
C=Cn1ncc(CN2CCC(c3ncc(Cl)cc3S(C)(=O)=O)CC2)c1C	-0.153
COCCN1C(=O)[C@H]2CC[C@@H]1CN(S(=O)(=O)c1cccc(Cl)c1)C2	27.4
Cc1ccc(CN(C(=O)NCC2CCS(=O)(=O)C2)C2CC2)o1 (stereo not given)	-7.42
Cc1cc(C)n(CCN2CCC(N(C)Cc3noc(C4CC4)n3)C2)n1 (stereo not given)	3.34
CCN(CC(=O)NC)C(=O)c1csc(Cc2ccccc2)n1	-5.87

SMILES	Percent Effect [%]
Cc1ccnc(NC(=O)c2ccc(Br)o2)c1	5.24
CCNC(=O)[C@@H]1C[C@H](N)CN1c1cc(C(F)(F)F)nc(N2CCCC2)n1	2.77
C[C@@H]1CN(S(=O)(=O)N2CCCC2)CC[C@@]1(O)C1CCOCC1	-5.74
Cc1cc(CN2CCC(C3CCN(CCc4ccccc4)CC3)C2)[nH]n1 (stereo not given)	-4.05
Cc1nc(CN2CCCC2Cn2cccn2)nc2ccccc12 (stereo not given)	-8.75
Cc1nnc(C(C)N2CCCN(Cc3noc(C4CC4)n3)CC2)o1 (stereo not given)	-4.62
CCN(CCOC)C(=O)c1cc(COc2ccc3c(c2)CCCC3)on1	0.118
COc1ccc(N2CCC(NS(=O)(=O)N(C)C(C)C)CC2)cc1	13.8
CS(=O)(=O)N1CCC(CNc2cc(Cl)ccc2C#N)CC1	7.86
CN1CCCC(CCC(=O)NCCc2nnc(N)s2)C1 (stereo not given)	-1.67
CN1CCC(NC(=O)c2cc(Cl)cc(Br)c2O)C1=O (stereo not given)	12.7
CN(Cc1nc2ccccc2n1C)C(=O)CCc1cscn1	3.49
OCc1cccc(OCc2ccon2)c1	4.35
O=C(CNC(=O)c1ccccc1I)NCc1ccccc1F	4.78
CN1CCCC(c2cccc(-c3ccccc3F)n2)C1 (stereo not given)	16.2
O=C(CN1CC(c2nc(-c3ccco3)no2)C1)NCCc1ccccc1	-5
COc1ccc(S(=O)(=O)NC(=O)C(C)OC)c(OC)c1 (stereo not given)	-4.37
Cc1cc(C)cc(OCCN(C)C2CCOC2=O)c1 (stereo not given)	-0.216
Cc1cnn(C2CCCN(C(=O)c3cc(-c4ccco4)[nH]n3)C2)c1 (stereo not given)	-19.9
Cc1nc(C)n(CC2CCCN2c2ncnc3sc(C)c(C)c23)n1 (stereo not given)	-3.96
CC(C)c1ccc(CC(=O)N2CCCC3(CN(C)C(=O)O3)C2)cc1 (stereo not given)	15
O=C(NCC(O)Cc1ccccc1)c1ccc2[nH]c(=O)[nH]c2c1 (stereo not given)	11.7
Cc1nnc(N2CCc3cncnc3C2)c(C#N)c1C	-187
Cc1nc(CN2CCN(c3cc(CCN)ncn3)CC2)cs1	-0.86

SMILES	Percent Effect [%]
CC1CCN(Cc2ccccc2CNC(=O)C2CNC(=O)N2)CC1 (stereo not given)	-1.18
CC(CN1CCOC1=O)NC(=O)c1cccc2cc[nH]c12 (stereo not given)	8.07
COc1ccc(CN2C[C@@H]3CC[C@H](C2)N(S(=O)(=O)C2CC2)C3)cc1	10.7
COCCC1(C(=O)O)CCCN(c2cc(C)c3ccccc3n2)C1 (stereo not given)	3.66
CN(C)c1nc2sc(C(=O)N3CCNC(=O)CC3)cc2s1	0.0719
O=C(c1cc(-c2ccccc2)nc2onc(C3CC3)c12)N1CC[C@H](O)C1	4.85
Cc1nccc(CN2Cc3nccn3CC2c2ccccc2)n1 (stereo not given)	15
COc1ccc(C(=O)NCC2CCCN(C3CCOCC3)C2)c(O)c1 (stereo not given)	14.3
CC(C)CC(=O)N1Cc2ccccc2CC1C(=O)Nc1nccs1 (stereo not given)	-4.39
COC(=O)c1ccc(NC(=O)CCNCc2ccco2)cc1	2.04
NCC(CO)Cc1ccc(C(F)(F)F)cc1 (stereo not given)	-3.66
Cc1nnc(CN(Cc2cccc3c2OCO3)CC2CCCO2)n1C (stereo not given)	-6.12
CC(=O)N1CCC(NC(=O)CN2CCCc3c(C)ccc(F)c32)CC1	5.92
COC(=O)c1ccc(CN(C(C)C)C(C)C)o1	3.89
CN1CC2(CCN(C(=O)c3ccc(=O)n(C)c3)CC2)CC1=O	-1.98
CN(C)c1cc(CNC(=O)C2COc3ccccc3O2)ccn1 (stereo not given)	0.412
Cc1nn(C2CCCCC2)c2nc(C(C)(C)CN3CCOCC3)[nH]c12	12
CC(=O)NCCNC(=O)NCc1ccc(-n2ccc(C(F)(F)F)n2)cc1	-0.713
CC(=O)Cn1c(C)cc(=O)c2cc(F)ccc21	10.5
c1ccc(CN2CCN(C3CCOC4(CCOCC4)C3)CC2)nc1 (stereo not given)	-0.926
CCN(Cc1ccoc1)c1ncc(S(N)(=O)=O)s1	-1.73
CS(=O)(=O)c1ccc(NC(=O)NCCC2=CCCCC2)cc1	-2.69
O=C(c1cccc(-n2cnnc2)c1)N1C[C@@H](O)[C@H](N2CCOCC2)C1	15.5
CCCn1nc(C)c(CN2CC3(CCOC3)CCC2=O)c1C (stereo not given)	1.7

From ChEMBL document CHEMBL3988442, “University of Dundee, Small-Polar-MMV Screening Library” (2021)
